Data: PubChem BioAssay (NCATS)
Unmarked numbers belong to inactive results. Results filed as inconclusive are left out. Where a call stands in place of a potency, no number is given. Active and inactive are the calls of the source. Unless noted, calls come from the whole dose curve; as a rule, active = well fitted curve in the direction sought with a large enough effect; inconclusive = small, poorly fitted or top-dose-only effect, or another doubt; inactive = no such curve, though single readings can be large; an effect the other way counts as inactive or inconclusive.

Tests used:
[1] = target: Cytochrome P450 1A2 (Homo sapiens) (UniProt P05177); assay: p450-cyp1a2 (AID 410; calls by dose curve; note: potency is the fitted concentration of half-maximal effect)
Cytochrome P450 1A2 (Homo sapiens), sequence (P05177 whole entry, looked up): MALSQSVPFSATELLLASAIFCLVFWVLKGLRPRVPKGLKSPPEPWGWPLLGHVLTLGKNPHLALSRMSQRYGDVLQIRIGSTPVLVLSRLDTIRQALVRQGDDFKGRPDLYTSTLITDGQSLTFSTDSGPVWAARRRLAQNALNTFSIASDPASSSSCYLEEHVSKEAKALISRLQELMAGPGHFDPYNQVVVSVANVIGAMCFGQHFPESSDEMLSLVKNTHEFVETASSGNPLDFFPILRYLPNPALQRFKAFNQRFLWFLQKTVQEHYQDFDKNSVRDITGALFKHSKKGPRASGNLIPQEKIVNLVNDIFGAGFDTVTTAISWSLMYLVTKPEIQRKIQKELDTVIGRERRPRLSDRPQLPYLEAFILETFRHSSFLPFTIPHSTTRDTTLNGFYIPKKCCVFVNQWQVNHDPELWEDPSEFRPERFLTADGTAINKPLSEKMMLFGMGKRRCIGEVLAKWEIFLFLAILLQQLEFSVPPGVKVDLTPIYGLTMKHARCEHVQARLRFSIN
In short: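 Luminescent readout of luciferin formed from Luciferin-ME by human CYP1A2; data normalized against complete inhibition by 57 uM furafylline. Enzyme 20nM, substrate 100uM at Km, 100mM KPO4 buffer, 60 min reaction at room temperature.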

[2] = target: Glucocorticoid receptor (Homo sapiens) (UniProt P04150); assay: GR-EFC Redistribution (AID 451; calls by dose curve; note: potency is the fitted concentration of half-maximal effect); details: CHO-K1 GR-EFC translocation, beta-gal luminescence, 2 h
Glucocorticoid receptor (Homo sapiens), sequence (P04150 whole entry, looked up, the tested form may be a part): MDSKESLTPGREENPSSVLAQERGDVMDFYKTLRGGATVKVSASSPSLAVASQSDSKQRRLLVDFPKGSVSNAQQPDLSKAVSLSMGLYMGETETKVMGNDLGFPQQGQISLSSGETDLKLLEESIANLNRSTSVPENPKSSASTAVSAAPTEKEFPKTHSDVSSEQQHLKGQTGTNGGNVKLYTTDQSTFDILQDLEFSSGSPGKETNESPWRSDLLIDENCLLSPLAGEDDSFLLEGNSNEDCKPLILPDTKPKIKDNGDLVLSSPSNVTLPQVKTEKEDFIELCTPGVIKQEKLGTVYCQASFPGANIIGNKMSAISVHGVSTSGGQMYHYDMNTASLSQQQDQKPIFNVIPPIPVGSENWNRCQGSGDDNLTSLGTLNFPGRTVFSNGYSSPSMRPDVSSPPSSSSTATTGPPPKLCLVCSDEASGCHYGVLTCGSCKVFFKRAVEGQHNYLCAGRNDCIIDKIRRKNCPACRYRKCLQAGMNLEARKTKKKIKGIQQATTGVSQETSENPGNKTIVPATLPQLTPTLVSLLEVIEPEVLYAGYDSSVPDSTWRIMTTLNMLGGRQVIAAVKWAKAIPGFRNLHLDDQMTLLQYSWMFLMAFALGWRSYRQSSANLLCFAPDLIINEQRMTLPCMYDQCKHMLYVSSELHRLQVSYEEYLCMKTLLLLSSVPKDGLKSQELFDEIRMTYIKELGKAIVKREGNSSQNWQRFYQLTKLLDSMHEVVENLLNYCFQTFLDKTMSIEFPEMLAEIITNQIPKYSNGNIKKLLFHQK
In short: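 CHO-K1 cells stably expressing nuclear-localized β-gal enzyme acceptor and GR fused C-terminally to the enzyme donor fragment; ligand-driven nuclear translocation restores β-gal by complementation. Compounds titrated up to 46 uM final, 2 h at 37 °C; luminescence read.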

[3] = target: Mitogen-activated protein kinase 10 (Mus musculus) (UniProt Q61831); assay: JNK3 AlphaScreen Assay (AID 530; active = well fitted curve in either direction with a large enough effect, not every such curve was filed as active;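 note: kinase came from lysate of stimulated human HepG2 cells; signal reports phosphorylation of biotinylated GST-cJun 1-79 at Ser73 with 10 µM ATP; series mostly up to about 57 µM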)
In short: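 Inhibitors reduce antibody binding to phosphorylated biotin-cJun, lowering AlphaScreen luminescence. Lysates from HepG2 cells pre-activated by IL-1beta plus TNF-alpha supplied JNK3; compounds were titrated.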

[4] = target: 3',5'-cyclic-AMP phosphodiesterase 4B (Homo sapiens) (UniProt Q07343); assay: qHTS Assay for Inhibitors of PDE-IV (AID 607; active = well fitted activation curve with a large enough effect in the main read-out, with a control signal flat, not every such curve was filed as active)
3',5'-cyclic-AMP phosphodiesterase 4B (Homo sapiens), sequence (Q07343 whole entry, looked up): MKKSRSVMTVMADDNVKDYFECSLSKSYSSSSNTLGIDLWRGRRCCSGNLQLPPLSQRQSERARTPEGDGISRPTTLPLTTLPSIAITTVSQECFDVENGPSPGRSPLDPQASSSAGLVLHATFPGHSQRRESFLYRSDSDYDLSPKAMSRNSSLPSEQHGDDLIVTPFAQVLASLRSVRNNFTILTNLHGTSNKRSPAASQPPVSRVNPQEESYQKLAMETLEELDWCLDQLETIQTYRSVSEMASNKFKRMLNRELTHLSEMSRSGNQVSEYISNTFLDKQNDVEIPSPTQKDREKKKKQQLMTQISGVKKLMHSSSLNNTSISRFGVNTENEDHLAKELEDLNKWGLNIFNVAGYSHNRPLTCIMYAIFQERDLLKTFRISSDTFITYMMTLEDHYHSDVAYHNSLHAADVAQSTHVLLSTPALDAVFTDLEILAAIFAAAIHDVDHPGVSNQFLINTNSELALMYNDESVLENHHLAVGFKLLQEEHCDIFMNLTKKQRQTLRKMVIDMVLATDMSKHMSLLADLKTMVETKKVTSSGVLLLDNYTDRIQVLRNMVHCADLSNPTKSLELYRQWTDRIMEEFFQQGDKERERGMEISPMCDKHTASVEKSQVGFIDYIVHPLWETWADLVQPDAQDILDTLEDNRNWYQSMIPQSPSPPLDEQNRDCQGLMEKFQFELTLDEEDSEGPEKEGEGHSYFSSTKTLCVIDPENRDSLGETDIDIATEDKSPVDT
In short: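 Live HEK293 cells with a modified cyclic nucleotide-gated (CNG) channel report intracellular cAMP via membrane-potential dye fluorescence (ex 535/em 590 nm). Endogenous PDE-IV was targeted. Compounds were tested at up to 22.9 uM final; RO 20-1724 100 uM served as control.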

[5] = target: Cytochrome P450 2D6 (Homo sapiens) (UniProt P10635); assay: qHTS Assay for Inhibitors and Substrates of Cytochrome P450 2D6 (AID 891);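 note: luciferin methyl ether substrate demethylated by CYP2D6 with NADPH regeneration; nearly all actives have a fitted effect of over 60% in size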
Cytochrome P450 2D6 (Homo sapiens), sequence (P10635 whole entry, looked up): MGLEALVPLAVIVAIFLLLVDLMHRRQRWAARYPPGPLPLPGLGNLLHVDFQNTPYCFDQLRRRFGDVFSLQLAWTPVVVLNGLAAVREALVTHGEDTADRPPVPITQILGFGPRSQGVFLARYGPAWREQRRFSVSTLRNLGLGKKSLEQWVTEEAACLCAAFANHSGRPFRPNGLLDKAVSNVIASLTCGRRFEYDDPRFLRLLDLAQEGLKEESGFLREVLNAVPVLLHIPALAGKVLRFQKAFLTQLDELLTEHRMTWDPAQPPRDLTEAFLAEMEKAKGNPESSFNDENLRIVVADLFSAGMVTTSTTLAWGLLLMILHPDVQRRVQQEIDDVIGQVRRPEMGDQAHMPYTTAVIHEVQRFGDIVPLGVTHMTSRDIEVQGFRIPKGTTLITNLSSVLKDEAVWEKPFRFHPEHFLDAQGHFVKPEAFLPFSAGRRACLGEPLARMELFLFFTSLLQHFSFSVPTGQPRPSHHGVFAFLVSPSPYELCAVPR
In short: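 Human CYP2D6 (5 nM) with 30 uM Luciferin-ME EGE (at Km) in 100 mM KPO4, compound preincubated 10 min, then NADPH regeneration system for 60 min at room temperature. Luciferin read by luminescence; normalized to 1.43 uM quinidine.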

[6] = target: Cytochrome P450 2C19 (Homo sapiens) (UniProt P33261); assay: qHTS Assay for Inhibitors and Substrates of Cytochrome P450 2C19 (AID 899); note: nearly all actives have a fitted effect of over 60% in size
Cytochrome P450 2C19 (Homo sapiens), sequence (P33261 whole entry, looked up): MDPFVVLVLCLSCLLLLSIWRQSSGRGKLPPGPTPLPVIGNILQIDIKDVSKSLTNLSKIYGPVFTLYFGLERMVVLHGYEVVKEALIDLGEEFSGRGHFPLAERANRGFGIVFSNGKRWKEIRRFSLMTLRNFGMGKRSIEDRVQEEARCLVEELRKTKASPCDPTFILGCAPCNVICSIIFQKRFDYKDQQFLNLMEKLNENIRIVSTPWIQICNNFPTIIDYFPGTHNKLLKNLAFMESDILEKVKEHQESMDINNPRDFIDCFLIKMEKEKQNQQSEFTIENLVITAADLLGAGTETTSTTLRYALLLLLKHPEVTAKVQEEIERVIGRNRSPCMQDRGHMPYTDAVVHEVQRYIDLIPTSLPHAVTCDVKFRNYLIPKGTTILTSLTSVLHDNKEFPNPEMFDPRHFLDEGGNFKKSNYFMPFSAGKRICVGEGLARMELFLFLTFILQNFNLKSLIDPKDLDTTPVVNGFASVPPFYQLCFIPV
In short: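 Human CYP2C19 (5nM) with Luciferin-H EGE at 10uM (its KM) in 50mM KPO4 was preincubated with compound for 10 min at 37C. NADPH regeneration started a 60 min 37C reaction. Luciferin was read by luminescence, normalized to 57uM ketoconazole.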

[7] = target: Cytochrome P450 2C9 (Homo sapiens) (UniProt P11712); assay: qHTS Assay for Inhibitors and Substrates of Cytochrome P450 2C9 (AID 883); note: nearly all actives have a fitted effect of over 60% in size; note: potency is the fitted concentration of half-maximal effect
Cytochrome P450 2C9 (Homo sapiens), sequence (P11712 whole entry, looked up): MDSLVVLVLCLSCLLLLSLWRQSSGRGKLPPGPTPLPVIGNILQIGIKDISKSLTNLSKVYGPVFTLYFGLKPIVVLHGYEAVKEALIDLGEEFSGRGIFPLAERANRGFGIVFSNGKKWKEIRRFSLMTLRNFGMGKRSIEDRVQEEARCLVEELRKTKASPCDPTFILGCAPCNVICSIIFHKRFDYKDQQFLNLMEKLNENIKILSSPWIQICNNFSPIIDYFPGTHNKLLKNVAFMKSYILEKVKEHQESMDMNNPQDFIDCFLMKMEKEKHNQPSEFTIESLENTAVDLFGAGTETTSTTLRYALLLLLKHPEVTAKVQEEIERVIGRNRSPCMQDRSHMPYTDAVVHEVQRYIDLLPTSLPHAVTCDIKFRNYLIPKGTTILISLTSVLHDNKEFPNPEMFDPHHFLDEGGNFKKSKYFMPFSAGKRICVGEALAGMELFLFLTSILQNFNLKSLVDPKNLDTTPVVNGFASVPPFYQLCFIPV
In short: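 Human CYP2C9 (10nM) hydroxylated Luciferin-H (100uM, at its KM) to luciferin in 25mM KPO4. Compound was preincubated 10 min at 37C, then NADPH regeneration started a 60 min reaction at 37C. Luminescence was read after detection reagent, normalized to 57uM sulphaphenazole.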

[8] = target: Cytochrome P450 3A4 (Homo sapiens) (UniProt P08684); assay: qHTS Assay for Inhibitors and Substrates of Cytochrome P450 3A4 (AID 884); note: potency is the fitted concentration of half-maximal effect; nearly all actives have a fitted effect of over 50% in size
Cytochrome P450 3A4 (Homo sapiens), sequence (P08684 whole entry, looked up): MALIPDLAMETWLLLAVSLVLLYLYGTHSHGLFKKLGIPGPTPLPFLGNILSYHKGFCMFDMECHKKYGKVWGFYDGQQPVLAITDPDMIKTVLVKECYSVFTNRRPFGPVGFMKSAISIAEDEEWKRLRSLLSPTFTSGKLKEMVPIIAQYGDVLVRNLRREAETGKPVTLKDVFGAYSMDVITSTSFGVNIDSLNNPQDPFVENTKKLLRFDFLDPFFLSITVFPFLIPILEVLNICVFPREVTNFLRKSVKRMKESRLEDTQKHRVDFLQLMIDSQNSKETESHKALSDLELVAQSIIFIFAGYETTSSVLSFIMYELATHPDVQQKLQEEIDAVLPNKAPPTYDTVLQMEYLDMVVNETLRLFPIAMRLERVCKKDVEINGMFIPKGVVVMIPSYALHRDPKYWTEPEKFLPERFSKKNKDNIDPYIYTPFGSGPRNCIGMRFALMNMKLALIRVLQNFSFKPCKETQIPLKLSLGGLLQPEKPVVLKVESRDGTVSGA
In short: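 20 nM human CYP3A4 with 25 uM Luciferin-PPXE (at KM) in 200 mM KPO4, preincubated 10 min with compound; NADPH regeneration started a 60 min RT reaction. Luciferin detected by luminescence, normalized to 57 uM ketoconazole as full inhibition.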

[9] = target: Cytochrome P450 3A4 (Homo sapiens) (UniProt P08684); assay: qHTS Assay for Activators of Cytochrome P450 3A4 (AID 885); note: nearly all actives have a fitted effect of over 65% in size
In short: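 Quantitative HTS format: compounds preincubated with 20nM human CYP3A4 and Luciferin-PPXE substrate at KM, reaction started by NADPH regeneration, stopped after 60 min, luciferase luminescence read 20 min later.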

Row | SMILES | Potency [1] | Potency [2] | Potency [3] | Potency [4] | Potency [5] | Potency [6] | Potency [7] | Potency [8] | Potency [9]
1 | CC(C)C[C@@H](CC(=O)N[C@@H](CCC(=O)O)CC(=O)O)NC(=O)[C@@H]1CNCC[C@H]1NC(=O)C[C@H](CCCN)NC(=O)C[C@H](Cc1ccccc1)NC(=O)[C@@H]1CCCC[C@H]1N | 25.1 µM (active) | > 46 µM | inactive | inactive | inactive | inactive | – | – | –
2 | CC(C)C[C@@H](CC(=O)N[C@@H](CCC(=O)O)CC(=O)O)NC(=O)[C@@H]1CNCC[C@H]1NC(=O)C[C@H](CCCN)NC(=O)C[C@H](CO)NC(=O)[C@@H]1CCCC[C@H]1N | inactive | > 46 µM | inactive | inactive | inactive | inactive | inactive | – | –
3 | CC1(C)S[C@@H]2[C@@H](NC(=O)[C@@H](N)c3ccccc3)C(=O)N2[C@H]1C(=O)O | inactive | – | inactive | inactive | – | – | – | – | –
4 | COC(=O)[C@@]1(Cc2ccc(F)cc2)[C@H]2c3cc(C(=O)N(C)C)n(CCc4c[nH]c5ccc(OC)cc45)c3C[C@H]2CN1C(=O)c1ccccc1 | 12.6 µM (active) | – | inactive | inactive | – | – | – | – | –
5 | CC(C)C[C@@H](CC(=O)N[C@@H](CCC(=O)O)CC(=O)O)NC(=O)[C@@H]1CCCC[C@H]1NC(=O)C[C@@H](NC(=O)C[C@H](Cc1c[nH]c2ccccc12)NC(=O)[C@@H]1CCCC[C@H]1N)C(C)C | inactive | > 46 µM | – | – | inactive | inactive | inactive | – | –
6 | CCCC/C=C/C(NC(=O)c1ccc(-c2ccccc2)cc1)c1ccccc1 (configuration not stated) | 15.8 µM (active) | – | inactive | inactive | – | – | – | – | –
7 | COC(=O)[C@@]1(Cc2ccccc2)[C@H]2c3cc(C(=O)N4CCCC4)n(Cc4ccc(C(F)(F)F)nc4)c3C[C@H]2CN1C(=O)c1ccccc1 | inactive | – | inactive | inactive | – | – | 5.01 µM (active) | 3.16 µM (active) | inactive
8 | C[C@@H](C(=O)Nc1ccc2ccccc2c1)[C@H]1C[C@]1(C)[C@H](NC(=O)OCc1ccccc1)c1ccccc1 | 3.98 µM (active) | – | inactive | inactive | – | – | 1.58 µM (active) | 2.51 µM (active) | inactive
9 | C[C@@]1(C(NC(=O)c2ccccc2)c2ccc(-c3ccccc3)cc2)C[C@H]1C1CCCCC1 (some centres not stated) | inactive | – | inactive | inactive | – | – | – | – | –
10 | COC(=O)[C@@]1(Cc2ccccc2)[C@H]2c3cc(C(=O)N4CCCC4)n(Cc4ccc(OC)c(OC)c4)c3C[C@H]2CN1C(=O)c1ccccc1 | inactive | – | inactive | inactive | – | – | 1.26 µM (active) | 1.26 µM (active) | inactive
11 | CC(C)C[C@@H](CC(=O)N[C@@H](CCC(=O)O)CC(=O)O)NC(=O)[C@@H]1CNCC[C@H]1NC(=O)C[C@@H](NC(=O)C[C@H](CO)NC(=O)[C@@H]1CNCC[C@H]1N)C(C)C | inactive | > 46 µM | – | – | inactive | inactive | – | – | –
